ERp5 inh: ERp5 (human) disulfide isomerase inhibition; 0.05% of 350,000 active; ERp5 insulin aggregation, absorbance 650 nm, 90 min; AID 651711; inhibition, % at 9.99 µM; Q15084;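 active = mean replicate inhibition above about 25%, with every replicate also reaching it, limit read from the data, passing the limit was not always enough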
Target sequence (Q15084 whole entry, looked up): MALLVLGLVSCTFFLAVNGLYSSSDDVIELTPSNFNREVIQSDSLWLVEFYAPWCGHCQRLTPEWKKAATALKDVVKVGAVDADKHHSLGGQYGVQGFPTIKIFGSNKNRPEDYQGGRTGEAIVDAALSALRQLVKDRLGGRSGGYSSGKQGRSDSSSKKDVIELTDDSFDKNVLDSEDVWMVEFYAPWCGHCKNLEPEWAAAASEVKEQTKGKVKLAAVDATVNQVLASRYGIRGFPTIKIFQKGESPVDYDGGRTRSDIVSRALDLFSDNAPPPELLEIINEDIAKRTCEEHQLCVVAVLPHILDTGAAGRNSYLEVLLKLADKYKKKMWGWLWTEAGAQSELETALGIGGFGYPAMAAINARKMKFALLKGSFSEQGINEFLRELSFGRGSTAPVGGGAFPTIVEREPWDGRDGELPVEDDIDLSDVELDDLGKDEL
MLL AF4-AF9 inh: blocks AF4 peptide binding to human AF9; AlphaScreen, biotin-AF4 peptide binding to FLAG-AF9; AID 651704; P42568; 0.47% of 350,000 active; inhibition, % at 10 µM;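 active = every replicate reaching a set inhibition limit, whatever the replicate mean, cut at about 25% in these data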;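 note: 0% = plate neutral control median and 100% = total signal loss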
ERAP1 inh: blocks human ERAP1 aminopeptidase activity | Q9NZ08 | recombinant ERAP1, Leu-AMC fluorescence, 60 min | inhibition, % at 10.7 µM | 0.15% of 340,000 active | AID 652197;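 active = mean replicate inhibition of at least 30%, or all replicates individually reaching that 30% level; inactive = mean below 30% and not every replicate reaching it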;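 note: 0% = neutral control wells and 100% = L-leucinethiol positive control wells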
DENV2 CPE: DENV2-induced cell death inhibition | DENV2-infected cells, cytopathic effect rescue, plate reader | CPE inhibition, % at 9.99 µM | 1.7% of 350,000 active | AID 651640; in the data active = CPE inhibition above about 20%, passing the limit was not always enough; tested in BHK-21 cells;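 note: 0% = median of neutral control wells and 100% = median of positive control wells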
PDI inh: inhibitors of human protein disulfide isomerase | P07237 | PDI insulin aggregation turbidity, A650, 90 min | inhibition, % at 10 µM | 0.052% of 350,000 active | AID 588391;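 active = mean inhibition across replicates of 30% or more, whatever share of single replicates reach that level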
* hit, by the source's call. Sampled rows, rich in hits. Any-hit rate of the full collection: about 1.8%.

Screening CCNC(=O)Nc1ccc2c(c1)C(=O)N(C)[C@@H]1CC[C@H](CC(=O)NCc3ccccc3F)O[C@@H]1CO2 returned ERp5 inh -3, MLL AF4-AF9 inh 0, ERAP1 inh -3 and DENV2 CPE inconclusive.
O=C(C[C@@H]1C[C@@H]2c3cc(NC(=O)Cc4ccncc4)ccc3O[C@@H]2[C@@H](CO)O1)NCCN1CCCCC1 was read as ERp5 inh -3, MLL AF4-AF9 inh -5, ERAP1 inh 0 and DENV2 CPE 77*.
COc1ccc(OC)c(NC(=O)CN2C(=O)COc3ccc(S(=O)(=O)N4CCCC4)cc32)c1 was read as ERp5 inh -2, MLL AF4-AF9 inh 35*, ERAP1 inh -6, DENV2 CPE -3 and PDI inh -3.
Screening O=C(Cn1ccc(NC(=O)OCc2ccccc2)nc1=O)NCCN1CCOCC1 returned ERp5 inh 2, ERAP1 inh -1, DENV2 CPE 13 and PDI inh -4.
Cc1ccc(S(=O)(=O)Nc2ccc3c(c2)CC(=O)N([C@@H](C)CO)C[C@H](C)[C@H](CN(C)Cc2ccc(Oc4ccccc4)cc2)O3)cc1 was read as ERp5 inh 2, MLL AF4-AF9 inh -10, ERAP1 inh -2 and DENV2 CPE 69*.
CCCC(=O)N1CCC2(CC1)CN(C(=O)C1CC1)[C@H](CO)c1[nH]c3cc(OC)ccc3c12 was read as ERp5 inh 0, MLL AF4-AF9 inh -1, ERAP1 inh -1 and DENV2 CPE 34*.
For COc1ccc(CCN2CC(C(=O)NCCc3ncccc3C)CCC2=O)cc1 (stereo unspecified) the results were ERp5 inh 3, MLL AF4-AF9 inh -1, ERAP1 inh 2, DENV2 CPE 34* and PDI inh 14.
For CCOC(=O)C(Cc1ccnc2ccccc12)=NO the results were ERp5 inh -2, MLL AF4-AF9 inh -1, ERAP1 inh 3, DENV2 CPE -2 and PDI inh 7.
For CCS(=O)(=O)N1CCCCN2[C@H](C1)[C@H](c1ccc(-c3cccc(C#N)c3)cc1)[C@@H]2CO the results were ERp5 inh -5, MLL AF4-AF9 inh 4, ERAP1 inh 1 and DENV2 CPE -12.
Screening CSCCC(NC(=O)COc1ccccc1)C(=O)OCCOc1ccc(C)cc1 (stereo unspecified) returned ERp5 inh -15, MLL AF4-AF9 inh 3, ERAP1 inh 0, DENV2 CPE 27* and PDI inh -13.
For CC(C)C#Cc1ccc2c(c1)O[C@H](CN(C)CC1CCOCC1)[C@@H](C)CN([C@@H](C)CO)S2(=O)=O the results were ERp5 inh 1, MLL AF4-AF9 inh 6, ERAP1 inh 1 and DENV2 CPE 15.
C[C@@H]1CN([C@H](C)CO)C(=O)c2cc(NS(C)(=O)=O)ccc2O[C@@H](C)CCCCO[C@H]1CN(C)Cc1ccc(C(=O)O)cc1 was read as ERp5 inh -3, MLL AF4-AF9 inh -2, ERAP1 inh 2 and DENV2 CPE 8.
`O=C(C1CCC1)N1C[C@@H]2[C@H](c3ccccc31)[C@H](CO)N2C(=O)Nc1cccc(F)c1` gave ERp5 inh 0, MLL AF4-AF9 inh 35*, ERAP1 inh -2 and DENV2 CPE 15.
`CC(=O)Nc1nc(=O)c2ccccc2s1` gave ERp5 inh 0, MLL AF4-AF9 inh -37, ERAP1 inh 33*, DENV2 CPE -5 and PDI inh 3.
`C[C@@H]1CN([C@H](C)CO)C(=O)Cc2cc(NS(=O)(=O)c3ccccc3)ccc2O[C@@H]1CN(C)Cc1ccc(Oc2ccccc2)cc1` gave ERp5 inh 1, MLL AF4-AF9 inh 2, ERAP1 inh -1 and DENV2 CPE 30*.
Screening C[C@@H]1CN([C@@H](C)CO)C(=O)CCCn2nncc2CO[C@H]1CN(C)C(=O)Nc1ccc(C(C)(C)C)cc1 returned ERp5 inh 1, MLL AF4-AF9 inh 0, ERAP1 inh 3 and DENV2 CPE 22*.
For CC(C)NC(=O)Nc1ccc2c(c1)CC(=O)N([C@@H](C)CO)C[C@@H](C)[C@H](CN(C)Cc1ccc(-c3ccccc3)cc1)O2 the results were ERp5 inh 3, MLL AF4-AF9 inh 7, ERAP1 inh -3 and DENV2 CPE 30*.
`CN(C(=O)CSc1nnc(-c2cccs2)n1C1CC1)C1CCS(=O)(=O)C1` (stereo unspecified) gave ERp5 inh -4, MLL AF4-AF9 inh 1, ERAP1 inh -1, DENV2 CPE 37* and PDI inh 0.
O=C(C[C@@H]1CC[C@@H]2[C@H](COC[C@H](O)CN2C(=O)c2ccccc2)O1)Nc1nccs1 was read as ERp5 inh -5, MLL AF4-AF9 inh -2, ERAP1 inh 1 and DENV2 CPE -1.
`O=C(C[C@@H]1C[C@@H]2c3cc(NC(=O)C4CCOCC4)ccc3O[C@@H]2[C@H](CO)O1)NCc1cccc(F)c1` gave ERp5 inh -13, MLL AF4-AF9 inh -7, ERAP1 inh 3 and DENV2 CPE 1.
COCC(=O)N1CC(=O)N2[C@H](C1)[C@H](c1ccc(-c3ccncc3)cc1)[C@@H]2CO was read as ERp5 inh 5, MLL AF4-AF9 inh -1, ERAP1 inh 4 and DENV2 CPE 14.
CC(=O)N[C@H]1CC[C@@H](CCNC(=O)C2CCC2)O[C@@H]1CO was read as ERp5 inh -1, MLL AF4-AF9 inh -2, ERAP1 inh 7 and DENV2 CPE 8.
For COc1ccc(S(=O)(=O)N(C)C[C@H]2Oc3ccc(NS(=O)(=O)c4cccs4)cc3C(=O)N([C@@H](C)CO)C[C@@H]2C)cc1 the results were ERp5 inh 5, MLL AF4-AF9 inh 0, ERAP1 inh -1 and DENV2 CPE 2.
Screening CCN(C)C1CN(Cc2cn(Cc3ccc(F)cc3)nn2)S(=O)(=O)C1 (stereo unspecified) returned ERp5 inh 4, MLL AF4-AF9 inh -6, ERAP1 inh 3 and DENV2 CPE 46*.
`CCCCCCCCN1C(=O)[C@H](CC(=O)NCC23CC4CC(CC(C4)C2)C3)C[C@@]2(C(=O)OCC)CCCC=C12` gave ERp5 inh -6, MLL AF4-AF9 inh -2, ERAP1 inh -1 and DENV2 CPE 20*.
`CCC(=C(c1ccccc1)c1ccc(OCCN(C)C)cc1)c1ccccc1` gave ERp5 inh 1, MLL AF4-AF9 inh 3, ERAP1 inh 1, DENV2 CPE 2 and PDI inh -1.
For CN(Cc1ccccc1)C(=O)c1nc[nH]c1C(=O)N1CCN(c2ccccc2)CC1 the results were ERp5 inh 0, ERAP1 inh 2, DENV2 CPE -5 and PDI inh -7.
`CCc1nnc(N2C(=O)c3ccccc3C2(O)c2ccccc2)s1` (stereo unspecified) gave ERp5 inh -2, MLL AF4-AF9 inh 3, ERAP1 inh 3, DENV2 CPE 41* and PDI inh -4.
`C[C@@H]1CN([C@@H](C)CO)C(=O)Cc2cc(NC(=O)Nc3ccc4c(c3)OCO4)ccc2O[C@H]1CN(C)C(=O)NC1CCCCC1` gave ERp5 inh -2, MLL AF4-AF9 inh 5, ERAP1 inh -3 and DENV2 CPE 0.
For Cc1ccc(NS(=O)(=O)c2ccc3c(c2)oc(=O)n3C)cc1 the results were ERp5 inh 1, MLL AF4-AF9 inh 3, ERAP1 inh -2, DENV2 CPE -3 and PDI inh 0.
For O=C(c1cc(C2CC2)on1)N1CCCC(N2CCN(c3cccc(C(F)(F)F)c3)CC2)C1 (stereo unspecified) the results were ERp5 inh 3, MLL AF4-AF9 inh 5, ERAP1 inh -2, DENV2 CPE 30* and PDI inh 6.

Source: PubChem BioAssay
